Experiment [1] can be described thus: inhibitors of TNFa-induced NFkB p65 translocation, primary screen, imaging, HUVEC, MLSMR starter and 10KST1 sets (AID 438;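 active means inhibition above 20% together with a positive visual image hit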;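 further: compound added about 3h40 before a 20 min TNFalpha stimulation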;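 on inhibition: signal is the nuclear over cytoplasmic p65 intensity ratio per well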). The settings on record: HUVEC TNFa-induced p65 nuclear translocation; cell count: measured here: nuclei count (cytotoxicity indicator), at 2.08 µM; inhibition: at 2 µM, stronger effect = higher value, 0% TNFa-plus-vehicle, 100% no-TNFa wells.
Experiment [2] is described as follows: inhibitors of mutant huntingtin aggregation, primary screen, imaging, exon1htt(103Q)mCFP cells, high-content imaging (AID 483;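 active means visual image review flags a hit and inhibition of aggregation exceeds 20%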;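 further: compound exposure lasted 3 days before fixation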;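 on nuclei count: percent of the per-plate median nuclei count of sample wells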). Conditions: exon1htt(103Q)mCFP cell line, aggregate imaging, at 2 µM; inhibition of aggregation: stronger effect = higher value; nuclei count: measured here: cell count, toxicity.
Experiment [3] is described as follows: inhibitors of E-selectin induction by TNFa, primary screen, imaging, HUVEC, immunofluorescence, MLSMR starter and 10KST1 sets (AID 487;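 active means visually confirmed hit in the image check and inhibition above 20%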;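 on inhibition: signal is fraction of cell area covered by stained E-selectin grains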;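 on nuclei count: 100% = median nuclei count of all wells on the same plate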). Conditions: HUVEC TNFalpha-induced E-selectin immunofluorescence imaging, at 2 µM; inhibition: stronger effect = higher value; nuclei count: measured here: cell number, toxicity.
In experiment [4] the target is Voltage-gated potassium channel subunit beta-2 (Rattus norvegicus) (UniProt P62483). Kind of experiment: KvBeta enzyme negative modulators, primary screen, biochemical, NADPH fluorescence (AID 622).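 Further: slope of raw intensity against log time taken from 70 to 1610 s.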 The settings on record: recombinant KvBeta, 4-cyanobenzaldehyde reduction, at 10 µM, stronger effect = higher value.
Chain of Voltage-gated potassium channel subunit beta-2 (Rattus norvegicus) (P62483 whole entry, looked up): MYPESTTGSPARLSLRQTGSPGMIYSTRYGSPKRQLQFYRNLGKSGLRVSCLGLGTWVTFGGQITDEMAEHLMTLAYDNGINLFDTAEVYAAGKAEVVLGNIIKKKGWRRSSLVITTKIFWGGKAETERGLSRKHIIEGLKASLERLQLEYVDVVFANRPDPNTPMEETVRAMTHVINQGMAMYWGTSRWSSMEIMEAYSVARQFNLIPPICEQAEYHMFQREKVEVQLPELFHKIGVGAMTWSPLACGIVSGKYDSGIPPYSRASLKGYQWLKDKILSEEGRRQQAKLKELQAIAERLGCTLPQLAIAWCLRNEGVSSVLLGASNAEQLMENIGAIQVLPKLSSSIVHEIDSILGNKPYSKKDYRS
The target is the same in experiment [5]. Kind of experiment: KvBeta positive modulators, primary screen, biochemical, NADPH fluorescence (AID 623;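 active means NADPH fluorescence slope more negative than the mean of all samples by about 3 SD, 99.7% confidence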;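 further: fluorescence intensity change per second fitted from 20 to 320 s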). The settings on record: Recombinant KvBeta, NADPH fluorescence decrease slope, 10 min; at 10 µM; stronger effect = lower value.
Experiment [6] deals with Alpha-2C adrenergic receptor (Homo sapiens) (UniProt P18825). In words: modulators of alpha2C/GIRK thallium flux, primary screen, cell-based, HEK293 alpha2C/GIRK1/2 (AID 624;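 active means fluorescence slope after compound addition differing from the mean of all screened samples at 99.7% confidence, in either direction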;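 further: slope of fluorescence ratio to pre-addition baseline per second over 15 to 24 s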). Conditions: thallium flux BTC fluorescence, at 10 µM, actives lie on both sides.
Chain of Alpha-2C adrenergic receptor (Homo sapiens) (P18825 whole entry, looked up): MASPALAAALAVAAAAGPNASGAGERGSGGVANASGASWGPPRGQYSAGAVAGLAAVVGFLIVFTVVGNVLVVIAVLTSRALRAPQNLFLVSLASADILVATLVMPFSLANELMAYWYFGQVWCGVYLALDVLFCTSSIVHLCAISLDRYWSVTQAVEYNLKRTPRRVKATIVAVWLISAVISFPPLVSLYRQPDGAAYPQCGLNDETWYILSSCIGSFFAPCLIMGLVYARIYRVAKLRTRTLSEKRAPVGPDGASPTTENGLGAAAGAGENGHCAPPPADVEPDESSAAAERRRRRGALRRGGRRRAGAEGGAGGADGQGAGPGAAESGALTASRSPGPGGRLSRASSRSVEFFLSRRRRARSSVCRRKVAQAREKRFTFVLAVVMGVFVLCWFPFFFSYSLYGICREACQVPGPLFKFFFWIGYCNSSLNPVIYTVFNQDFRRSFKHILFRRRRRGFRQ
Experiment [7] can be described thus: inhibitors of Sendai virus-induced IRF3 signaling, primary screen, TLR/RLR signaling modifier project, cell-based, Sendai virus stimulus, luciferase, 10K MLSCN set (AID 602276;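 active means inhibition at or above 50% at 10 µM; inactive means inhibition below 50%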;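 further: firefly luciferase from ISG56 promoter only with Renilla not read in this screen; 0% = Sendai virus plus DMSO and 100% = medium plus DMSO without virus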). The settings on record: HEK293 RL24 IRF3 luciferase reporter, at 10 µM, stronger effect = higher value. Background: In a reporter assay the amount or activity of a reporter protein is the signal.

A short description of experiment [8]: inhibitors of poly I:C-induced TLR3 signaling, primary screen, cell-based, poly I:C stimulus, luciferase, 10K MLSCN set (AID 602277;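 active means inhibition of the reporter signal at or above 50%; inactive means inhibition below 50%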). Conditions: HEK293-TLR3 RL24 IRF3 luciferase reporter, at 10 µM, stronger effect = higher value.

Results on eight compounds are retold here after PubChem BioAssay.

The source made the active and inactive calls.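 How the source made its calls, unless noted: active means fluorescence slope higher than the sample average by over 3 SD (cut at about -0.22 in these data, passing the limit was not always enough); inactive means the rest.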

Consider `COc1ccccc1OCCOc1ccccc1/C=N/n1cnnc1`, for which the cell count in experiment [1] was determined as 375. Besides, the inhibition is -3.8% (inactive) in experiment [1], -66.6% (inactive) in experiment [3], -3.21% (inactive) in experiment [7] and -1.03% (inactive) in experiment [8]. Besides, the inhibition of aggregation in experiment [2] was -14.3% (inactive). Further, the values for the nuclei count in experiment [2] and in experiment [3] were 94.1% and 103%, respectively. For the same compound, the fluorescence slope in experiment [4] was -0.402 (inactive). The NADPH fluorescence slope in experiment [5] was -2.8e-05 (inactive). Further, the slope in experiment [6] is 0.00507 (inactive).
As to `Cn1c(=O)[nH]c(=O)c2c1nc(NC1CCCCC1)n2CC(=O)NC1CCCCC1`, the cell count in experiment [1] was determined as 751. Besides, the inhibition in experiment [1] is -14.7% (inactive); in experiment [3] it was 10.2% (inactive); in experiment [7], 18.1% (inactive); in experiment [8] it was 21.1% (inactive). In addition, the inhibition of aggregation in experiment [2] is 12.1% (inactive). The results for the nuclei count in experiment [2] and in experiment [3] were 90.9% and 105%, respectively. For the same compound, in experiment [4], the fluorescence slope was -0.4 (inactive). Further, the NADPH fluorescence slope in experiment [5] is 8.4e-06 (inactive). Besides, the slope in experiment [6] is 0.00653 (inactive).
`CCn1c(Cc2ccccc2)nnc1SCC(=O)Nc1ccc(N2CCOCC2)c(Cl)c1`: in experiment [1], the cell count amounted to 427. In addition, the inhibition in experiment [1] was 0.3% (inactive); in experiment [3], -56.2% (inactive); in experiment [7], 14% (inactive); in experiment [8], 5.26% (inactive). Besides, the inhibition of aggregation in experiment [2] is -13.2% (inactive). The nuclei count in experiment [2] was found to be 108%; in experiment [3] it was 168%. Besides, the fluorescence slope in experiment [4] is -0.441 (inactive). In experiment [5], the NADPH fluorescence slope is -6.7e-06 (inactive). For the same compound, the slope in experiment [6] was 0.00559 (inactive).
On to `COc1ccc(CNC(=O)c2nnn(Cc3ccc(OC)cc3)c2N)cc1`, for which the cell count in experiment [1] was 649. The inhibition is 2.8% (inactive) in experiment [1], -6.7% (inactive) in experiment [3], 12.2% (inactive) in experiment [7] and 22.1% (inactive) in experiment [8]. Besides, the inhibition of aggregation in experiment [2] was -8.9% (inactive). For the same compound, the results for the nuclei count in experiment [2] and in experiment [3] were 84.9% and 92.2%, respectively. Further, in experiment [4], the fluorescence slope was -0.624 (inactive). For the same compound, the NADPH fluorescence slope in experiment [5] is -2.4e-05 (inactive). Besides, in experiment [6], the slope is 0.00639 (inactive).
For `O=C(Nc1nnc(COc2ccc(F)cc2)s1)c1cccs1`, the cell count in experiment [1] came out at 585. The inhibition in experiment [1] was 7.2% (inactive); in experiment [3], -42.4% (inactive); in experiment [7] it was 12.6% (inactive); in experiment [8] it was 6.8% (inactive). In addition, in experiment [2], the inhibition of aggregation is 3.9% (inactive). The nuclei count stood at 126% in experiment [2] and 104% in experiment [3]. For the same compound, the fluorescence slope in experiment [4] is -0.52 (inactive). For the same compound, in experiment [5], the NADPH fluorescence slope was -2.5e-05 (inactive). For the same compound, the slope in experiment [6] was 0.0053 (inactive).
In the case of `Cc1c(NC(=O)C2(c3ccccc3)CCOCC2)c(=O)n(-c2ccccc2)n1C`, in experiment [1], the cell count came out at 552. The inhibition was 11.5% (inactive) in experiment [1], 25.9% (inactive) in experiment [3], 0.891% (inactive) in experiment [7] and 9.22% (inactive) in experiment [8]. The inhibition of aggregation in experiment [2] was 9.2% (inactive). Moreover, the nuclei count in experiment [2] worked out at 90.5%; in experiment [3], 130%. The fluorescence slope in experiment [4] is -0.435 (inactive). The NADPH fluorescence slope in experiment [5] was 2.3e-05 (inactive). The slope in experiment [6] is 0.00624 (inactive).
Consider `COC(=O)c1ccc(-c2nn(C)c(=O)c3ccccc23)cc1`, for which the cell count in experiment [1] worked out at 493. The inhibition is -5.5% (inactive) in experiment [1], -13.3% (inactive) in experiment [3], 8.98% (inactive) in experiment [7] and 29.2% (inactive) in experiment [8]. In addition, the inhibition of aggregation in experiment [2] was -11.1% (inactive). For the same compound, the nuclei count in experiment [2] was 76.7%; in experiment [3], 97.9%. In addition, in experiment [4], the fluorescence slope is -0.55 (inactive). Moreover, the NADPH fluorescence slope in experiment [5] was -3e-05 (inactive). The slope in experiment [6] was 0.00686 (inactive).
Turning to `COCCn1nnnc1CN(Cc1cccnc1)Cc1cc2cc(OC)ccc2[nH]c1=O`, the cell count in experiment [1] is 670. The inhibition in experiment [1] is -10.6% (inactive); in experiment [3], -11.6% (inactive); in experiment [7], 14.3% (inactive); in experiment [8], 25.2% (inactive). In experiment [2], the inhibition of aggregation was -13.1% (inactive). The nuclei count in experiment [2] stood at 122%; in experiment [3], 107%. The fluorescence slope in experiment [4] is -0.605 (inactive). For the same compound, the NADPH fluorescence slope in experiment [5] was -3.4e-05 (inactive). Moreover, the slope in experiment [6] is 0.00315 (inactive).

What is called inhibition is the relative decrease from the control value, in per cent.
